# Data from PubChem BioAssay (NCATS).
# Inconclusive results are not listed. Entries that show only a call come without a potency. Calls of active or inactive are those of the source. Calls come from the whole dose curve; as a rule, active = well fitted curve in either direction with a large enough effect (not every such curve was filed as active); inconclusive = small, poorly fitted or top-dose-only effect, or another doubt; inactive = flat fitted curve, though single readings scatter.
# Target: Mitogen-activated protein kinase 10 (Mus musculus) (UniProt Q61831)
# Experiment: JNK3 AlphaScreen Assay (AID 530);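 note: kinase came from lysate of stimulated human HepG2 cells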
# Conditions: JNK3 lysate, c-Jun phosphorylation; series mostly up to 57.1 µM
# Description: NIH Chemical Genomics Center [NCGC]
# NIH Molecular Libraries Screening Centers Network [MLSCN]
# The c-jun N-terminal kinase (JNK) family are serine/threonine protein kinases that phosphorylate c-jun, a component of the transcription factor […] (AP-1). JNK kinases are members of the mitogen-activated protein kinase family including the extracellular regulated kinases and p38 kinases. Three JNK genes (JNK 1, 2, and 3) have been identified in humans so far. JNK1 and JNK2 have a broad distribution and JNK3 is primarily found in neuronal tissues and cardiac myocytes.
# JNK3 has been under consideration as a target for the treatment of neurodegenerative disorders. […] JNK pathway is also involved in pathological process in a mouse model of Parkinson's disease (Xia et al., 2001).
# Given these potential tissue distributions and links to neuroprotection, JNK3 inhibitors should provide useful investigational tools to study the role of this kinase in several diseases including, arthritis, stroke, myocardial infarction, ischemic injury and Parkinson's disease.
# A homogeneous AlphaScreen is developed to measure the activity of JNK3. AlphaScreen is a two bead-based proximity-dependent chemical energy transfer luminescent assay platform. The phosphorylation of a biotinylated c-jun substrate by JNK3 can be detected with an antibody raised against phosphorylated c-jun. This process brings streptavidin donor beads and Protein-A acceptor beads to within a proximity range of <200 nm, and subsequently lead a chemical luminescent reaction upon exciting donor beads with 680 nm laser excitation light. Inhibition of JNK3 activity by small molecules and subsequent decrease in the antibody binding to biotinylated c-jun could attenuate or abolish this chemical luminescent reaction.
# Yang DD, Kuan CY, Whitmarsh AJ, Rincon M, Zheng TS, Davis RJ, Rakic P and Flavell RA (1997) Absence of excitotoxicity-induced apoptosis in the hippocampus of mice lacking the Jnk3 gene. Nature 389:865-870. [PMID: 9349820]
# Herdegen T, Claret FX, Kallunki T, Martin-Villalba A, Winter C, Hunter T, and Karin M (1998) Lasting N-terminal phosphorylation of c-Jun and activation of c-Jun N-terminal kinases after neuronal injury. J.Neurosci. 18:5124-5135. [PMID: 9651196]
# Xia XG, Harding T, Weller M, Bieneman A, Uney JB and Schulz JB (2001) Gene transfer of the JNK interacting protein-1 protects dopaminergic neurons in the MPTP model of Parkinson's disease. Proc.Natl.Acad.Sci.U.S.A. 98:10433-10438.
# NCGC Assay Protocol Summary:
# GST-cJun (1-79) (Stratagene, La Jolla CA, #205145) was biotnylated by PerkinElmer (PerkinElmer-BioSignalInc. Montreal, Canada) and was detectable by the streptavidin Donor beads. Anti-(phospho)cJun (Ser73) antibody was from UpState (Charlottesvilles, VA, #06-659). JNK3-containing lysates were generated from HepG2 cells and pre-activated by interleukin1-beta and tumor necrosis factor alpha. All reagents were stored at -20 C before using. Phosphorylated biotinylated-GST-cJun was recognized by Anti-(phospho)cJun (Ser73) antibody and this process brings acceptor and donor beads together. Therefore JNK3 phosphorylation of cJun can be measured by Alpha reading by EnVision (PerkinElmer, Boston, MA).
# The composition of kinase buffer was (in mM) 20 tris- HCl (pH 7.6) 10 MgCl2, 1 DTT, and 0.1 Na3VO4 and 0.01% Tween-20. Beads were diluted in detection buffer containing (in mM) 20 tris-HCl (pH 7.7), 20 NaCl and 80 EDTA and 0.3% BSA. The assay was performed at room temperature. All compounds were screened as titrations from 0.6 nM to 46 uM final concentration. The assay was performed in 1536-well format (white solid bottom and untreated) as follows:
# Sequence,Parameter,Value,Description
# 1,Reagent,3 uL,Biotin-GST-cJun, Anti-(phospho)cJun and pre-activated JNK3-containing lysates
# 2,Compound,23 nL,Final concentration was 0.6nM to 46uM
# 3,Time,15 minutes,Room Temperature
# 4,Reagent,1 uL,ATP final concentration 10uM
# 6,Reagent,0.5 uL,2ng/well bead mixture
# […]
row,SMILES,Potency
1,C[N+](C)(C)CCCCCCCCCC[N+](C)(C)C,inactive
2,CCn1cc(C(=O)O)c(=O)c2cc3c(cc21)OCO3,inactive
3,Nc1ncn([C@@H]2O[C@H](CO)[C@@H](O)[C@H]2O)c(=O)n1,inactive
4,CN(C)CCCN1c2ccccc2Sc2ccc(C(F)(F)F)cc21,inactive
5,CCN1CCC[C@H]1CNC(=O)c1c(O)c(Cl)cc(Cl)c1OC,inactive
6,C[C@H](CS)C(=O)N1CCC[C@H]1C(=O)O,inactive
7,CCn1nc(C(=O)O)c(=O)c2cc3c(cc21)OCO3,inactive
8,c1cc(CN2CCCCC2)cc(OCCCNc2nc3ccccc3s2)c1,inactive
9,COCC(=O)O[C@]1(CCN(C)CCCc2nc3ccccc3[nH]2)CCc2cc(F)ccc2[C@@H]1C(C)C,inactive
10,CC(C)[N+](C)(CCOC(=O)C1c2ccccc2Oc2ccccc21)C(C)C,inactive
11,FC(F)(F)c1ccccc1-n1ccnc1,inactive
12,c1cnc(N2CCN(Cc3ccc4c(c3)OCO4)CC2)nc1,inactive
13,Cc1scc2c1N(C(=O)CN1CCN(C)CC1)c1ccccc1NC2=O,inactive
14,CCN(CC)CCNC(=O)c1cc(S(C)(=O)=O)ccc1OC,inactive
15,O=c1[nH]c(=O)n([C@H]2C[C@H](O)[C@@H](CO)O2)cc1Br,inactive
16,CN(C)CC/C=C1\c2ccccc2COc2ccccc21,inactive
17,CN(C(=O)CCCOc1ccc2[nH]c(=O)ccc2c1)C1CCCCC1,inactive
18,CN/C(=C\[N+](=O)[O-])NCCSCc1ccc(CN(C)C)o1,inactive
19,CC(=O)Oc1cc(C(C)C)c(OCCN(C)C)cc1C,inactive
20,N[C@@H](COP(=O)(O)O)C(=O)O,inactive

row,SMILES,Potency
1,CCCCNC(=O)NS(=O)(=O)c1ccc(C)cc1,inactive
2,O=C1NCN(c2ccccc2)C12CCN(CCCC(c1ccc(F)cc1)c1ccc(F)cc1)CC2,inactive
3,C[N+](C)(C)CCOC(N)=O,inactive
4,CN(C)C(=O)Oc1cccc([N+](C)(C)C)c1,inactive
5,COc1cc(C(=O)OCCCN2CCCN(CCCOC(=O)c3cc(OC)c(OC)c(OC)c3)CC2)cc(OC)c1OC,inactive
6,C[N+](C)(C)CCOC(=O)CCC(=O)OCC[N+](C)(C)C,inactive
7,Cc1ccc(S(=O)(=O)NC(=O)NN2CCCCCC2)cc1,inactive
8,NC(=O)N1c2ccccc2C=Cc2ccccc21,inactive
9,CN=C(NC#N)NCCSCc1nc[nH]c1C,inactive
10,CCCN(CCC)CCc1cccc2c1CC(=O)N2,inactive
11,CCCCNc1ccc(C(=O)OCCN(C)C)cc1,inactive
12,O=C(O)CP(=O)(O)O,inactive
13,O=C(O)CN(CCN(CC(=O)O)CC(=O)O)CCN(CC(=O)O)CC(=O)O,inactive
14,CCc1cccc(N(C)C(N)=Nc2cccc3ccccc23)c1,inactive
15,O=C(CCCN1CCC(O)(c2cccc(C(F)(F)F)c2)CC1)c1ccc(F)cc1,inactive
16,NC(N)=NC(=O)Cc1c(Cl)cccc1Cl,inactive
17,Brc1c(NC2=NCCN2)ccc2nccnc12,inactive
18,CNCCCN1c2ccccc2CCc2ccccc21,inactive
19,CN1CCN(C2=Nc3ccccc3Oc3ccc(Cl)cc32)CC1,inactive
20,CC1=NS(=O)(=O)c2cc(Cl)ccc2N1,inactive
